The source of these data is PubChem BioAssay (NCI).

About 83,000 compounds went through this panel and 20% of them were active in at least one assay; those are over-represented in the sample as a whole.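 The endpoint reported here, percent growth, reads 100 for growth as untreated, 0 for no net growth and -100 for all cells dead.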 A number with no mark means an inactive call. Active and inactive are the calls of the source. How the source made its calls: active means growth percent below 10; inactive means the rest.

What all share (assay): NCI-60 one-dose screen, 48 h (100 = growth as untreated, 0 = no growth, -100 = all killed)
What all share (conditions): 10 µM unless noted

Assay [1] has as its system NCI-H23 lung.
Assay [2] has as its system NCI-H226 lung.
Assay [3] concerns NCI-H322M lung.
For assay [4], the system named is HOP-62 NSCLC.
Assay [5] concerns NCI-H460 lung.
Assay [6] has as its system HOP-92 NSCLC.
Assay [7] has as its system A549/ATCC NSCLC.
For assay [8], the system named is 786-0 renal.
In assay [9] the test system is COLO 205 colon.
Assay [10] concerns DU-145 prostate.
In assay [11] the test system is K-562 leukemia.
The subject of assay [12] is MALME-3M melanoma.
Assay [13] concerns MDA-MB-231 breast.
For assay [14], the system named is RXF 393 renal.
Assay [15] deals with SF-268 CNS.
The subject of assay [16] is SF-539 CNS.
In assay [17] the test system is UACC-257 melanoma.
In assay [18] the test system is M14 melanoma.
Assay [19] concerns SF-295 CNS.

Consider `NS(=O)(=O)c1ccc(-n2nc(-c3ccc(Br)cc3)ccc2=O)cc1`, for which the growth in assay [1] was 61.3% [100 µM]; in assay [2], 79.5% [100 µM]; in [3] it was 87.7% [100 µM]; in [4] it was 20% [100 µM]; in [5] it was 67.2% [100 µM]; in [6], -30.5% [100 µM] (active). For the same compound, the growth in assay [7] is 58% [100 µM]; in assay [8] it was 46.7% [100 µM]; in [9], 80.2% [100 µM]; in assay [10] it was 12.4% [100 µM]; in [11], 40.1% [100 µM]; in assay [12], 55.1% [100 µM]. Further, the growth in assay [13] is 34.2% [100 µM]; in assay [14], 40.9% [100 µM]; in assay [15], 66.8% [100 µM]; in assay [16], 67% [100 µM]; in assay [17], 106% [100 µM]; in assay [18] it was 62.4% [100 µM].
As for `O=C1/C(=C/c2ccccc2Cl)CCc2ccccc21`, the growth is 102% in assay [1]; 106% in assay [2]; 101% in assay [3]; 106% in assay [4]; 104% in assay [5]; 90.7% in assay [6]. Moreover, the growth in assay [7] is 83.5%; in [8], 102%; in [9] it was 115%; in [10] it was 108%; in assay [11], 105%; in assay [12], 104%. Further, the growth in [13] is 111%; in [14], 107%; in assay [15] it was 96.7%; in assay [19], 65.3%; in [16] it was 106%; in assay [18] it was 104%.
As to `c1cc[n+](Cc2ccnc3ccccc23)cc1`, the growth in assay [1] was 123%; in assay [2], 93.9%; in assay [3], 111%; in [4], 94.1%; in assay [5], 106%; in [6], 47.9%. The growth in assay [7] was 107%; in assay [8] it was 107%; in assay [9], 104%; in assay [10], 117%; in [11] it was 71.3%; in assay [12], 114%. Moreover, the growth in assay [13] is 98.9%; in assay [14], 90.3%; in assay [15] it was 106%; in assay [19] it was 95.9%; in [16], 89.3%; in [18], 101%.
As to `COc1cc(NC(C)CCCN)c2nc(C)ccc2c1Oc1ccc(F)cc1` (stereo not drawn), the growth was 84.8% in [1]; 84.9% in assay [2]; 37.4% in assay [3]; 85.8% in [4]; 73.8% in assay [5]; 50.3% in assay [6]. In addition, the growth in assay [7] was 90%; in assay [8], 65.9%; in [9], -45.1% (active); in assay [10] it was 99.9%; in assay [11], 35.9%; in assay [12] it was 71.7%. The growth is 61.5% in [13]; 69.3% in assay [14]; 80.7% in [15]; 87.5% in assay [16]; 65.7% in assay [17]; 62.3% in assay [18].
For `Nc1ccc2c(c1)Cc1cc(Cl)c(Cl)cc1-2`, the growth in [1] was 68.1%; in assay [2], 92.3%; in assay [3] it was 60.5%; in assay [4] it was 86.5%; in assay [5], 52.6%; in [6] it was 67.8%. For the same compound, the growth was 59.1% in assay [7]; 59.7% in assay [8]; 85.1% in assay [9]; 59.9% in assay [10]; 67.4% in assay [11]; 52.5% in assay [13]. Moreover, the growth in assay [14] was 50.7%; in assay [15], 74%; in assay [19], 50.1%; in [16], 74.2%; in assay [17], 77%; in [18], -9.59% (active).
For the compound `Clc1ccc(C2c3ccccc3-c3nccn32)c(Cl)c1` (stereo not drawn), the growth in assay [1] was 40%; in [2], 66.6%; in assay [3], 88.1%; in assay [4] it was 78.2%; in [5], 88.5%; in [6], -2.6% (active). Moreover, the growth in [7] is 79.6%; in assay [8], 80.8%; in [9], 97.2%; in [10], 92.4%; in [11] it was 35.5%; in assay [12], 83.8%. In addition, the growth in assay [13] was 84.1%; in [15], 99.3%; in assay [19], 41.7%; in assay [16], 88.5%; in assay [17], 80.5%; in [18], 65%.
Take `CCCCCc1c(C)[nH]c(/C=C2\N=C(c3ccc[nH]3)C=C2OCc2ccccc2)c1C`: the growth was -67.3% [100 µM] (active) in assay [1]; -42.5% [100 µM] (active) in assay [2]; -94.6% [100 µM] (active) in assay [3]; -91.9% [100 µM] (active) in assay [4]; -40.4% [100 µM] (active) in assay [5]; -77.6% [100 µM] (active) in assay [6]. Moreover, the growth in [7] was -70% [100 µM] (active); in assay [8], -75.7% [100 µM] (active); in assay [9] it was -84% [100 µM] (active); in assay [10] it was -100% [100 µM] (active); in assay [11], -26.2% [100 µM] (active); in assay [12], -86.9% [100 µM] (active). The growth was -86.4% [100 µM] (active) in assay [13]; -48.8% [100 µM] (active) in assay [14]; -70.9% [100 µM] (active) in [15]; -69.8% [100 µM] (active) in [16]; -87.7% [100 µM] (active) in assay [17]; -81.4% [100 µM] (active) in [18].
Turning to `N[C@H](CS)C(=O)O`, the growth in assay [1] was 102%; in assay [2] it was 105%; in assay [3] it was 83.8%; in assay [4], 101%; in assay [5], 103%; in assay [6] it was 86.4%. Also, the growth in assay [7] was 99.5%; in assay [8], 105%; in assay [9] it was 120%; in [10], 121%; in assay [11], 107%; in assay [12] it was 91%. Further, the growth is 114% in assay [13]; 119% in assay [15]; 94.4% in assay [19]; 89.7% in [16]; 116% in [18].
